Measured values from PubChem BioAssay AID940 (Emory University Molecular Libraries Screening Center, 2007).
Several values for one entry are separate records, joined by “and”; a condition that tells them apart may be missing. Identical values can stand only once. Hit rate of the full screen: of about 260,000 compounds, about 2,200 (0.85%) were called active. The sample holds actives, similar compounds and a random draw of the others, so the mix is not that of the screen.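 Rule for the calls: active = compounds whose cAMP rise, as percent of the full-agonist control response, exceeds 60; inactive = the rest.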 Where a structure was tested more than once in an assay, its records may differ in their call.

What follows are compounds tested against Prostaglandin E2 receptor EP2 subtype (Homo sapiens) (UniProt P43116) (assay: EP2 receptor modulators, cAMP readout, primary screen, cell-based, HTRF cAMP, PGE2 stimulation (AID 940;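 note: rat C6 glioma line stably carrying human EP2 under a CMV promoter; the protocol text gives 20 µM as final concentration; 100% = response of wells given 1 µM PGE2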)). Details: EP2-expressing cells, cAMP HTRF FRET, PGE2 co-stimulation; at 25 µM; stronger effect = higher value.
Sequence of Prostaglandin E2 receptor EP2 subtype (Homo sapiens) (P43116 whole entry, looked up): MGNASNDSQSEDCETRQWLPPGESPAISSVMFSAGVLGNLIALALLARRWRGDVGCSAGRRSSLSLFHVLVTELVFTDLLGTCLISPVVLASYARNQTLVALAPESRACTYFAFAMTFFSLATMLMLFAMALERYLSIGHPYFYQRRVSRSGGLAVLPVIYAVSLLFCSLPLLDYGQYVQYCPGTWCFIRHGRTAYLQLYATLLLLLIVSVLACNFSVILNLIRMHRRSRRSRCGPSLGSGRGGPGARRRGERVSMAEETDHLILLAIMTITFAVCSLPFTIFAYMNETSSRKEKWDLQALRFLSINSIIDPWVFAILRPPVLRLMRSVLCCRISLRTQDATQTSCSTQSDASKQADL

Row | Structure (SMILES) | induction
1 | Cc1nn(CC#N)c(=O)n1N(C)c1ncc(C(F)(F)F)cc1Cl | 2.11% (inactive)
2 | CCc1c(C)nc(NC2CCN(C(=O)c3cccc(N(C)C)c3)CC2)[nH]c1=O | -19.1% (inactive)
3 | CC(C)n1c(=O)oc2cc(S(=O)(=O)N3CCCC(C(N)=O)C3)ccc21 (centres undefined) | -51.2% (inactive)
4 | Cc1cccc(Cn2c(N3CCN(c4ccccc4)CC3)nc3c2c(=O)n(C)c(=O)n3C)c1 | 67.6% (active)
5 | O=c1[nH]c(CSc2ncc(-c3ccc(F)cc3)n2Cc2ccco2)nc2ccccc12 | 46.2% (inactive) and 68.4% (active)
6 | O=C(Nc1ccccc1N1CCN(C(=O)c2ccccc2)CC1)c1ccc2c(c1)OCO2 | -6.37% (inactive)
7 | Cc1occc1-c1nnc(SCC(=O)Nc2ccc3c(c2)OCO3)n1Cc1ccco1 | 25.1% (inactive)
8 | O=C(COc1ccc(Cl)cc1)Nc1ccccc1CO | -10.2% (inactive)
9 | Fc1ccc(N2N=C(c3cccs3)CC2c2ccco2)c(F)c1 (centres undefined) | 63.6% (active)
10 | COC(=O)Cn1cnc2sc(C(=O)OC)c(C)c2c1=O | -5.66% (inactive)
11 | CCCn1cnc2sc(C)c(-c3ccc(Cl)cc3)c2c1=O | 36.5% (inactive)
12 | CSc1ncc(C(=O)N2CC(CN3CCOCC3)c3ccccc32)cn1 (centres undefined) | -3.66% (inactive)
13 | CC1CCCC(C)N1C(=O)[C@H]1C[C@@H](c2cccs2)NS(=O)(=O)N1C (some centres undefined) | -34.9% (inactive)
14 | Cc1ccc(-n2c(SCC(=O)Nc3ccc4c(c3)OCO4)nnc2-c2ccoc2C)cc1 | 64.9% (active)
15 | CCCOc1ccc(C2C(C(=O)Nc3ccccc3OC)=C(C)Nc3ncnn32)cc1 (centres undefined) | 2.41% (inactive)
16 | Cc1ccc(C(=O)c2c(NC(=O)c3ccccc3)sc(C)c2C)cc1 | 8.95% (inactive)
17 | CC(=O)c1ccc2c(ccc3ccccc32)c1 | -39.4% (inactive)
18 | COc1ccc(C)c(Cn2c(-c3nonc3N)nc3ccccc32)c1 | 69% (active)
19 | CC(=O)c1ccc(S(=O)(=O)N2CCC(n3c(C)nc4cc(F)ccc43)CC2)cc1 | -40.5% (inactive)
20 | COc1cc(OC)c(NC(=O)c2ccc(Br)o2)cc1Cl | -17.9% (inactive)
21 | CCc1ccc2oc(=O)cc(CN3CCCCC3C)c2c1 (centres undefined) | 64.2% (active)
22 | COc1ccc(C2(C(=O)N3CCC(n4cnc5cccnc54)CC3)CCCC2)cc1 | 11.4% (inactive)
23 | CCN(CC)CCN(Cc1cc2cccc(C)c2[nH]c1=O)C(=S)NCCOC | -15.8% (inactive)
24 | COc1cccc(/C(O)=C2/C(=O)C(=O)NC2c2cccs2)c1 (centres undefined) | 4.28% (inactive)

Row | Structure (SMILES) | induction
25 | O=C(CSc1nc2ccccc2c(=O)n1Cc1ccco1)Nc1ccccc1Cl | 67.4% (active)
26 | CCOc1ccc(OCC)c(NC(=O)CSc2ncnc3sc(C)c(C)c23)c1 | 40.1% (inactive)
27 | COc1cc(/C=C/C(=O)N2c3ccccc3Sc3ccc(C(F)(F)F)cc32)cc(OC)c1OC | 4.97% (inactive)
28 | Cn1nnc2cc(NC(=O)Nc3ccc(F)cc3)ccc21 | -20.8% (inactive)
29 | NC(=O)COc1ccc(NC(=O)c2ccccc2-c2ccccc2)cc1 | -20.6% (inactive)
30 | Cc1nc2ccccc2c(-c2ccccc2)c1C(=O)c1ccccc1 | 94.7% (active)
31 | COc1ccc(N=Nc2ccc(O)c(P(=O)(c3ccccc3)c3ccccc3)c2)cc1 | 25.3% (inactive)
32 | COCCCn1c(SCC(=O)Nc2cc(Cl)ccc2OC)nc2sc3c(c2c1=O)CCC3 | -5.26% (inactive)
33 | C=CCNC(=O)CSc1nc(-c2ccc(OC)cc2)cc(C(F)(F)F)n1 | -95.2% (inactive)
34 | COc1cccc(-c2nc3cc(C)ccc3o2)c1 | 3.47% (inactive)
35 | CCn1cc(S(=O)(=O)N2CCC(CCc3ccc(C(=O)O)cc3)CC2)c(C)n1 | -33.1% (inactive)
36 | COc1ccccc1NC(=S)N1CCC(NC(=O)C23CC4CC(CC(C4)C2)C3)CC1 | -21% (inactive) and -7.94% (inactive)
37 | CCc1ccc2[nH]c(=O)c(CN(Cc3ccc(F)cc3)Cc3nnnn3C(C)(C)C)cc2c1 | 62.5% (active)
38 | CN1CC(c2ccccc2)C2(CCN(Cc3ccccc3)CC2)C1 (centres undefined) | -9.74% (inactive)
39 | Cc1nn(CC(=O)Nc2ccc(C#N)cc2)c(C)c1[N+](=O)[O-] | 40.4% (inactive)
40 | COC(=O)c1c(NC(=O)C(C)C)sc(C(=O)Nc2cc(C)ccc2C)c1C | 62% (active)
41 | Cc1cc(NC(=O)CSc2nc3cc(Cl)ccc3c(=O)n2Cc2ccco2)no1 | -4.33% (inactive)
42 | COCCNCC(=O)N1CCc2ccccc21 | 10.7% (inactive)
43 | COc1ccc(C2CC(c3cccs3)=NN2C(=O)CSc2nnc(N)s2)cc1OC (centres undefined) | -1.37% (inactive)
44 | CCN1CCN(C(=O)[C@H]2C[C@@H](c3ccc(OC)c(OC)c3)NS(=O)(=O)N2C)CC1 | -8.26% (inactive)
45 | N#Cc1c(-c2ccc(F)cc2)cc(C2CC2)nc1SCC(=O)c1cccs1 | 63% (active)
46 | CC1CCCN(CC(=O)N2CCN(C(=O)CN3CCCC(C)C3)CC2)C1 (centres undefined) | -44.2% (inactive)
47 | Cc1cc2cc(CN(CCO)C(c3nnnn3CC3CCCO3)C(C)C)c(=O)[nH]c2cc1C (centres undefined) | -0.77% (inactive)
48 | Cc1ccc(NC(=S)N(Cc2ccco2)C(C)c2cccs2)cc1 (centres undefined) | 44.2% (inactive)

Row | Structure (SMILES) | induction
49 | CCC(C)c1ccc(O)c(/C=N/O)c1 (centres undefined) | 4.26% (inactive)
50 | CCC(=O)Oc1cccc(C(=O)Nc2ccc(-c3nnc(-c4ccco4)o3)cc2)c1 | -19% (inactive)
51 | CCCOC(=O)Cn1cnc2sc(C)c(-c3ccc(Cl)cc3)c2c1=O | 27.2% (inactive)
52 | COc1ccc(N2CCN(C(c3ccccc3)c3nnnn3Cc3cccs3)CC2)cc1 (centres undefined) | 21.1% (inactive)
53 | COC(=O)[C@H]1CCc2ccccc2N1C(=O)c1ccccc1F | 8.05% (inactive)
54 | CCOC(=O)C(=O)Nc1sc(C(=O)Nc2cc(C)ccc2C)c(C)c1C(=O)OC | -1.65% (inactive)
55 | Cc1ccccc1-c1n[nH]c(=S)n1C | 25.6% (inactive)
56 | CC(C)(C)c1nc2ccccc2c(=O)n1N1C(=O)c2ccccc2C1=O | 65.2% (active)
57 | O=C(Cn1nc2c3ccccc3ncn2c1=O)NCc1cccs1 | 4.57% (inactive)
58 | Cc1cccc(Cn2c(SCCO)nc3c2c(=O)n(C)c(=O)n3C)c1 | 25.1% (inactive)
59 | c1cncc(-c2nnc3n2C2(CCCCC2)Cc2ccccc2-3)c1 | 16.9% (inactive)
60 | CC(C)(C)c1nn(-c2ccc(F)cc2)c2[nH]c(=O)c(CNCCc3ccncc3)cc12 | -25.4% (inactive)
61 | Cn1c(-c2ccc(F)cc2)cnc1SCC(=O)NCc1ccco1 | -17% (inactive) and -3.43% (inactive)
62 | CC(C)NC(=O)CN1N=C(c2ccccc2)Cn2c(cc3ccccc32)C1=O | -36.4% (inactive)
63 | NC(=O)CNC(=O)C1CCCN(c2ncccn2)C1 (centres undefined) | 14.7% (inactive)
64 | CC1CCN(c2nc3c(c(=O)[nH]2)CCN(Cc2cn(CC(=O)O)c4ccccc24)C3)CC1 | -3.4% (inactive)
65 | COC(=O)c1sc2[nH]c(=S)n(N)c(=O)c2c1C | 78.1% (active)
66 | O=c1c2ccccc2c(-c2ccc(Br)cc2)nn1Cc1ccccc1 | 71.6% (active)
67 | COc1ccc2[nH]c(=O)c(CN(CCCO)C(=S)NCCCN(C)C)cc2c1 | -11.3% (inactive)
68 | Cc1cc(NC(=O)CN2CCCC(C)C2)n(-c2nc3ccccc3s2)n1 (centres undefined) | 77.7% (active)
69 | CCOc1ccc2nc(Nc3nc(C)c(C(C)=O)c(C)n3)nc(C)c2c1 | -18.1% (inactive)
70 | CCC(c1nnnn1C(C)(C)CC)N(Cc1cccs1)Cc1cc2ccc(C)c(C)c2[nH]c1=O (centres undefined) | 48.5% (inactive)
71 | Cc1oc2c(c1CC(=O)NCc1noc(-c3ccccc3)n1)C(=O)CC(C)(C)C2 | -16.5% (inactive)
72 | NC(=O)Cn1c(=O)oc2ccccc21 | 8.45% (inactive)

Row | Structure (SMILES) | induction
73 | CC(C)(C)OC(=O)N1CCC[C@H]1C(=O)c1nc2ccccc2s1 | 19.4% (inactive)
74 | Cc1ccccc1CN1CCC(N2CCCCC2)CC1 | -20.6% (inactive)
75 | NC(=O)C1CCN(Cc2nnnn2Cc2ccccc2)CC1 | 25.5% (inactive)
76 | Cc1cc2c(s1)c1cnn(CC(=O)NC(C)C)c(=O)c1n2C | -39.8% (inactive)
77 | Cc1cc(C)nc(Nc2cc([N+](=O)[O-])ccc2C)n1 | -8.66% (inactive)
78 | CCCCOc1ccc(-c2nnc(-c3ccco3)o2)cc1 | 66.9% (active)
79 | CC1(C(=O)N(CC(=O)NCc2ccc(F)cc2)C2CCCC2)CC(=O)N=C2C=CC=CN21 (centres undefined) | -9.59% (inactive)
80 | Cc1ccc(/C=N/NC(=O)CSc2ccccn2)o1 | -4.32% (inactive)
81 | CCN1c2ncccc2C(=O)NC12CCN(C(=O)c1cccc3c1C(=O)N(C)C3)CC2 | -5.04% (inactive)
82 | CCc1cc2ccccc2nc1SCC(=O)Nc1ccccc1Br | 65.9% (active)
83 | CCc1cc2cc3c(cc2nc1SCC(=O)Nc1ccccc1Br)OCCO3 | -3.39% (inactive)
84 | COc1ccc(-c2nc(SCC(=O)O)n[nH]2)cc1 | -21.9% (inactive)
85 | CCN1CCCC1CN(Cc1ccccn1)Cc1cccn1-c1ccncc1 (centres undefined) | 7.11% (inactive)
86 | COc1ccc2c(c1)C(C)=CC(C)(C)N2C(=O)Nc1ccccc1 | 43% (inactive)
87 | CCOC(=O)C1=C(CN2CCCCCC2)NC(=O)NC1c1cccc([N+](=O)[O-])c1 (centres undefined) | -9.45% (inactive)
88 | Cc1nn(CC(=O)NC2CCCC2)c(=O)c2cc3sccc3n12 | 1.55% (inactive)
89 | CCc1ccccc1NC(=O)Cc1cn(C)c2ccccc12 | 23.9% (inactive)
90 | CCOc1cccc(/C(O)=C2/C(=O)C(=O)N(CCN3CCOCC3)C2c2ccc(C)o2)c1 (centres undefined) | -20% (inactive)
91 | Cc1ccc(C2(O)CCN(Cc3cccc(OCc4ccccn4)c3)CC2)cc1 | -1.87% (inactive)
92 | Cc1ccc(-n2c(SCC(=O)Nc3ccc4c(c3)OCO4)nnc2-c2ccccn2)cc1 | 4.01% (inactive)
93 | Cc1ccc(CC(=O)NCc2ccco2)cc1 | 8.03% (inactive)
94 | COc1ccc2[nH]c(=O)c(CN(C3CCCC3)C(c3nnnn3Cc3ccccc3)C(C)C)cc2c1 (centres undefined) | 40.1% (inactive)
